Compound activity as filed in PubChem.
Hits are enriched below; roughly 19% of the tested compounds scored in any of these assays.
HT1080 IDH1KD tx: toxicity to HT-1080 IDH1 knockdown cells (counter line); AID 686971; actives 2% (n = 360,000); HT-1080 IDH1 knockdown viability, ATP luminescence, 48 h; Potency, µM (doses to about 46.1 µM), without a hit: at the highest dose activity, negative = toxicity, hits mostly cytotoxic;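 note: potency is the fitted concentration of half-maximal effect; 0% = DMSO wells and -100% = cell-free medium wells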
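Knockdown cells (IDH1KD HT-1080) received compounds 2 h after plating at 750 cells/well and were kept 48 h at 37 °C in 5% FBS RPMI. A CellTiter-Glo luminescence read gave % activity for curve fitting.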
IL-1B inflam inh: inflammasome signaling inhibition, IL-1 beta readout; THP-1 LPS/ATP IL-1B secretion, AlphaLISA, 16 h; stronger effect = lower value; activity change, % at 57.5 µM; actives 4.7% (n = 360,000); AID 743279; in the data active = activity change below about -50%; inconclusive = mostly about -30% to -49%
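THP-1 cells pretreated 1 hr with compounds (up to 57.5 uM final), then stimulated with LPS (250 ng/mL final) plus ATP (1.25 mM final); secreted IL-1B measured by AlphaLISA after 16 hr, decreased signal indicating inhibition.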
ELG1 DNA repair: inhibitors of ELG1-dependent DNA repair in HEK293T cells; actives 2.3% (n = 330,000); AID 504467; Potency, µM (series often up to 46.1 µM), inactives show at the top dose activity change, negative = inhibition, actives largely listed as inhibitors; HEK293T ELG1-luciferase reporter, luminescence, 16 h; DNA damage induced by 5-fluorouridine; note: potency is the fitted concentration of half-maximal effect; nearly all actives have a fitted effect of over 55% in size
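Luminescence from the luciferase reporter, measured 30 min after ONE-Glo reagent at room temperature, was the read-out. Beforehand, 2,000 cells per well were exposed for 16 hr at 37 °C to 5-fluorouridine together with compound or vehicle.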
HT1080NT lethal: kills 2HG-producing HT-1080-NT fibrosarcoma cells | Potency, µM (series often up to 46.1 µM), for the others: at the top dose activity, negative = less viability, usual class: cytotoxic | actives 1.6% (n = 360,000) | HT-1080-NT fibrosarcoma viability, CellTiter-Glo ATP luminescence, 48 h;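 note: NT is the 2HG producing partner of a matched IDH1 knockdown line; potency is the fitted concentration of half-maximal effect; 0% = DMSO-treated cells and -100% = media-only wells without cells; nearly all actives have a fitted effect of over 55% in size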
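HT-1080-NT; 750 cells/well; 5% FBS RPMI; 48 h compound, 37 degrees C; CellTiter-Glo luminescence; curve fitting and curve-class assignment.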
DT40 TDP1 no CPT: qHTS for Inhibitors of human tyrosyl-DNA phosphodiesterase 1 (TDP1): qHTS in cells in absence of CPT; DT40 Tdp1-/- hTDP1 cells, no CPT, ATP luminescence, 48 h; Potency, µM (titrated, usually from 46.2 µM), for the others: at the top dose activity change, negative = growth inhibition, most hits filed as inhibitors; actives 15% (n = 420,000); AID 686978, 2013; note: potency is the fitted concentration of half-maximal effect; nearly all actives have a fitted effect of over 55% in size
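Seeded 400 DT40-hTDP1 cells/well (vehicle DMSO, no 20 nM CPT); pinned compounds; ≥48 hr at 37 °C; CellTiter-Glo luminescence as viability measure.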
DT40 TDP1 CPT: growth inhibition of DT40 Tdp1-/-;hTDP1 cells with camptothecin (screen for TDP1 inhibitors) | chicken DT40 Tdp1-/-;hTDP1 cells + 20 nM CPT, ATP luminescence, 48 h | Potency, µM (top dose mostly 46.2 µM), for inactives: at the highest dose activity change, negative = growth inhibition, most hits filed as inhibitors | actives 12% (n = 420,000) | AID 686979; note: potency is the fitted concentration of half-maximal effect; nearly all actives have a fitted effect of over 55% in size
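Cell growth measured by CellTiter-Glo luminescence after a minimum 48 h, 37 C compound exposure with 20 nM CPT in Tdp1-knockout DT40 cells stably expressing hTDP1, seeded 400/well; qHTS titration format.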
ELG1 Luc conf: human ELG1 repair inhibition, luciferase-tagged ELG1 confirmation. Potency, µM (series often up to 46.1 µM), without a hit: at the top dose activity change, negative = inhibition, usual class: inhibitors. shares compounds with ELG1 DNA repair. HEK293T ELG1-luciferase levels, luminescence; cells co-treated with 5-fluorouridine. AID 624248. actives 68% (n = 670); note: potency is the fitted concentration of half-maximal effect; nearly all actives have a fitted effect of over 55% in size
ELG1-Luc MMS: MMS-stimulated human ELG1 repair inhibition, confirmed; shares compounds with ELG1 DNA repair; HEK293T luciferase-tagged ELG1 level, MMS stimulated; Potency, µM (titrated, usually from 46.1 µM), inactives show at the highest dose activity change, negative = inhibition, actives largely listed as inhibitors; actives 53% (n = 670); note: potency is the fitted concentration of half-maximal effect; nearly all actives have a fitted effect of over 60% in size
ELG1 5-FU: confirmation of ELG1 repair inhibitors: viability with 5FU; Potency, µM (titrated, usually from 46.1 µM), for the others: at the highest dose activity change, negative = viability loss, usual class: cytotoxic; cell viability with 5-FU, ELG1-dependent repair; 670 tested, under 10 active; shares compounds with ELG1 DNA repair;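 note: ELG1-luc HEK293T cells cotreated with 5-fluorouridine at 10 µM final; potency is the fitted concentration of half-maximal effect; viability measured 16 h after compound addition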
ELG1 MMS viab: confirmation of ELG1 repair inhibitors: viability with MMS. Cell viability with MMS, ELG1-dependent DNA repair. actives 33% (n = 670). shares compounds with ELG1 DNA repair. Potency, µM (doses to about 46.1 µM), for inactives: at the top dose activity change, negative = viability loss, most hits filed as cytotoxic;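 note: ELG1-luc HEK293T cells co-treated with 10 µM MMS; potency is the fitted concentration of half-maximal effect; viability read 16 h after compound addition; nearly all actives have a fitted effect of over 60% in size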
ELG1 unstim viab: affects unstimulated cell viability, ELG1 hit counter-screen. shares compounds with ELG1 DNA repair. cell viability counter-screen, unstimulated, luminescence. Potency, µM (series often up to 45.9 µM), for the others: top-dose activity change, negative = loss of viability, actives largely listed as cytotoxic. actives 8% (n = 900);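 note: potency is the fitted concentration of half-maximal effect; compound exposure lasted 16 hours before reading; nearly all actives have a fitted effect of over 55% in size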
The depositor's hits bear a star; ? = inconclusive; / = not tested or not shown. Unless noted, calls come from the whole dose curve; as a rule, active = well fitted curve in the direction sought with a large enough effect; inconclusive = small, poorly fitted or top-dose-only effect, or another doubt; inactive = no such curve, though single readings can be large; an effect the other way counts as inactive or inconclusive. Unless noted, % is set by controls: 0 for no effect and ±100 for the full control effect.

SMILES	HT1080 IDH1KD tx	IL-1B inflam inh	ELG1 DNA repair	HT1080NT lethal	DT40 TDP1 no CPT	DT40 TDP1 CPT	ELG1 Luc conf	ELG1-Luc MMS	ELG1 5-FU	ELG1 MMS viab	ELG1 unstim viab
COc1cc2c(cc1OC)CN(C(=O)c1ccncc1)CC2	8%	6	0%	-4%	6%	5%	/	/	/	/	/
Cc1ccccc1C(=O)N1CCN(c2ccc(NC(=O)c3ccco3)cc2)CC1	1%	/	-9%	2%	?	-15%	/	/	/	/	/
CCOC(=O)c1cnc(-n2nc(C)cc2C)nc1Nc1ccc(O)cc1	9%	0	4.1µM*	15%	2.9µM*	2.3µM*	3.5µM*	2.5µM*	-3%	2.8µM*	?
O=C(COC(=O)c1ccncc1)Nc1cccc2ccccc12	4%	10	0%	1%	-15%	-4%	/	/	/	/	/
CCCCc1ccc(NC(=O)c2ccc(N(C)S(C)(=O)=O)cc2)cc1	-14%	34	1.5µM*	?	-41%	-20%	?	0.44µM*	-10%	0.63µM*	?
